Experimental data as given in the antibiotic and cytotoxicity screens of Wong et al. (2023).
Out of some 39,000 compounds screened, about 1,500 (3.8%) were called active. This is one part of a sample in which actives are shown more often than they occur.

The compounds below were run on HSkMC (human skeletal muscle cells) (assay: cytotoxicity call (relative viability < 0.9)). Conditions: 10 µM.

How did the cytotoxicity call turn out when `CCCN1C[C@H](C(=O)O)CCC1=O` was run?
The cytotoxicity call was “inactive”.

For `Cc1ccc(S(=O)(=O)N(C)C[C@@H]2Oc3c(NC(=O)Nc4ccc(C(F)(F)F)cc4)cccc3C(=O)N([C@H](C)CO)C[C@H]2C)cc1`, which cytotoxicity call is on record?
Its cytotoxicity call is “inactive”.

How did the cytotoxicity call turn out when `COc1ccc(CN(C)C[C@H]2Oc3c(NS(=O)(=O)c4cn(C)cn4)cccc3C(=O)N([C@H](C)CO)C[C@H]2C)cc1` was run?
The cytotoxicity call was “inactive”.

`C[C@@H]1CCCCO[C@@H](CN(C)C(=O)C2CCCCC2)[C@@H](C)CN([C@H](C)CO)C(=O)c2cc(NC(=O)Nc3ccc(C(F)(F)F)cc3)ccc2O1` was tested. Which cytotoxicity call did it give?
The cytotoxicity call was “inactive”.

Which cytotoxicity call does the source give for `Cc1noc(C)c1S(=O)(=O)Nc1ccc2c(c1)C(=O)N([C@@H](C)CO)C[C@@H](C)[C@@H](CN(C)Cc1ccc(C(F)(F)F)cc1)OCCCC[C@@H](C)O2` here?
The cytotoxicity call was “inactive”.

How did the cytotoxicity call turn out when `CC/1=C(CCC(=O)O)/C/2=C/c3[nH]c(c(c3CCC(=O)O)C)/C=C/3\N=C(/C=C/4\N=C(\C=C1/N2)C(=C4C)C=C)C(=C3C)C=C` was run?
Its cytotoxicity call is “inactive”.

Which cytotoxicity call does the source give for `CC(=O)OCC(=O)C1(O)CCC2C3CCC4=CC(=O)C=CC4(C)C3(F)C(O)CC21C` (stereo unspecified) here?
Its cytotoxicity call is “inactive”.

How did the cytotoxicity call turn out when `COC(=O)[C@@H]1CCCC1=O` was run?
Its cytotoxicity call is “inactive”.

For `CCC(=O)Nc1ccc2c(c1)C(=O)N(C)C[C@H](OC)[C@@H](C)CN(C(=O)CN1CCOCC1)[C@H](C)CO2`, which cytotoxicity call is on record?
Its cytotoxicity call is “inactive”.

`Cl.OC(c1cc(C(F)(F)F)nc2c(C(F)(F)F)cccc12)C1CCCCN1` (stereo unspecified) was tested. Which cytotoxicity call did it give?
The cytotoxicity call was “active”.

Which cytotoxicity call does the source give for `C[C@@H]1CCCCO[C@H](CN(C)C(=O)CCC(F)(F)F)[C@H](C)CN([C@H](C)CO)C(=O)c2cc(NC(=O)CCC(F)(F)F)ccc2O1` here?
The cytotoxicity call was “inactive”.

How did the cytotoxicity call turn out when `C[C@H]1CN([C@@H](C)CO)C(=O)Cc2cc(NS(=O)(=O)c3cccs3)ccc2O[C@@H]1CN(C)S(=O)(=O)c1cccs1` was run?
The cytotoxicity call was “inactive”.

`C[C@H](CO)N1C[C@H](C)[C@H](CN(C)S(=O)(=O)c2cn(C)cn2)Oc2ncc(C3=CCCC3)cc2C1=O` was tested. Which cytotoxicity call did it give?
Its cytotoxicity call is “inactive”.

Which cytotoxicity call does the source give for `CN1C(=O)c2cc(NC(=O)Cc3cccs3)ccc2OC[C@H]2O[C@H](CC(=O)NCCCN3CCOCC3)CC[C@@H]21` here?
The cytotoxicity call was “inactive”.

Which cytotoxicity call does the source give for `Cc1cccnc1[C@@H](NC(=O)C1CCN(CCOc2ccc(Cl)cc2Cl)CC1)c1ccc(Cl)cc1` here?
The cytotoxicity call was “inactive”.

For `Cc1cccc([C@@H](N)c2nccn2C)c1`, which cytotoxicity call is on record?
The cytotoxicity call was “inactive”.

`C[C@H]1CN([C@@H](C)CO)C(=O)c2cccc(NC(=O)Nc3ccccc3)c2O[C@@H]1CN(C)C(=O)Nc1ccc(C(F)(F)F)cc1` was tested. Which cytotoxicity call did it give?
The cytotoxicity call was “inactive”.

Which cytotoxicity call does the source give for `C[C@@H]1CN([C@@H](C)CO)C(=O)c2cc(NS(=O)(=O)c3cccs3)ccc2O[C@@H](C)CCCCO[C@@H]1CN(C)Cc1ccccc1` here?
Its cytotoxicity call is “inactive”.

`O=C(C[C@@H]1C[C@H]2c3cc(NC(=O)c4ccc5c(c4)OCO5)ccc3O[C@H]2[C@H](CO)O1)NCc1ccc(Oc2ccccc2)cc1` was tested. Which cytotoxicity call did it give?
The cytotoxicity call was “inactive”.

Which cytotoxicity call does the source give for `C[C@H]1CN([C@@H](C)CO)C(=O)Cc2cc(NS(=O)(=O)c3ccc(F)cc3)ccc2O[C@H]1CN(C)Cc1ccc(Cl)c(Cl)c1` here?
Its cytotoxicity call is “inactive”.

`C[C@@H]1CN([C@H](C)CO)C(=O)Cc2cc(NC(=O)Nc3ccc4c(c3)OCO4)ccc2O[C@@H]1CN(C)Cc1ccc(C(F)(F)F)cc1` was tested. Which cytotoxicity call did it give?
Its cytotoxicity call is “active”.

Which cytotoxicity call does the source give for `C[C@@H]1CN([C@@H](C)CO)C(=O)Cc2cc(NC(=O)Nc3ccc(C(F)(F)F)cc3)ccc2O[C@H]1CN(C)Cc1ccc(-c2ccccc2)cc1` here?
The cytotoxicity call was “active”.

How did the cytotoxicity call turn out when `CC(C)c1c(O)ccc2c1CCC1C(C)(C)C(=O)CCC21C` (stereo unspecified) was run?
Its cytotoxicity call is “inactive”.

Which cytotoxicity call does the source give for `C[C@@H]1CN([C@@H](C)CO)C(=O)c2cc(NC(=O)CCC(F)(F)F)ccc2O[C@@H](C)CCCCO[C@@H]1CN(C)S(=O)(=O)c1ccc(F)cc1` here?
Its cytotoxicity call is “inactive”.

Which cytotoxicity call does the source give for `C[C@@H]1CCCCO[C@H](CN(C)C(=O)c2ccccc2)[C@H](C)CN([C@@H](C)CO)C(=O)c2cc(NC(=O)CCCCCC(=O)Nc3ccccc3N)ccc2O1` here?
The cytotoxicity call was “inactive”.

With `COc1ccc(NC(=O)Nc2ccc3c(c2)C(=O)N([C@H](C)CO)C[C@H](C)[C@H](CN(C)C(=O)Nc2c(C)noc2C)OCCCC[C@H](C)O3)cc1` as the compound, how does the cytotoxicity call read?
The cytotoxicity call was “inactive”.

`CC(C)NC(=O)N(C)C[C@H]1Oc2c(NS(=O)(=O)c3ccc(Cl)cc3)cccc2C(=O)N([C@@H](C)CO)C[C@@H]1C` was tested. Which cytotoxicity call did it give?
The cytotoxicity call was “inactive”.

`C=CCNC(=O)[C@@H]1[C@H]2C(=O)O[C@H](c3ccccc3)[C@H](c3ccccc3)N2[C@H](c2ccc(OCCO)cc2)[C@@]12C(=O)Nc1ccc(C#CC3=CCCCC3)cc12` was tested. Which cytotoxicity call did it give?
The cytotoxicity call was “inactive”.

Which cytotoxicity call does the source give for `CC(C)(C)[S@@](=O)N1Cc2cc(C(=O)NCCc3ccncc3)nc(-c3cccc(-c4ccc(C#N)cc4)c3)c2[C@H]1CCO` here?
The cytotoxicity call was “inactive”.

With `COc1ccc(CN(C)C[C@H]2Oc3ccc(NC(=O)Nc4ccc(C(F)(F)F)cc4)cc3C(=O)N([C@H](C)CO)C[C@@H]2C)cc1` as the compound, how does the cytotoxicity call read?
Its cytotoxicity call is “inactive”.

`C[C@@H]1CN([C@@H](C)CO)C(=O)c2cc(NC(=O)Nc3ccccc3)ccc2O[C@@H]1CN(C)Cc1ccc(Cl)c(Cl)c1` was tested. Which cytotoxicity call did it give?
Its cytotoxicity call is “active”.

For `C[C@H](CO)N1C[C@H](C)[C@H](CN(C)S(=O)(=O)c2ccc(F)cc2)Oc2ccc(NS(=O)(=O)c3ccc(F)cc3)cc2C1=O`, which cytotoxicity call is on record?
Its cytotoxicity call is “inactive”.

How did the cytotoxicity call turn out when `C[C@@H]1CN([C@H](C)CO)C(=O)c2cccc(NS(=O)(=O)c3ccc(F)cc3)c2O[C@@H]1CN(C)C(=O)Nc1ccc(C(F)(F)F)cc1` was run?
Its cytotoxicity call is “inactive”.

For `C[C@H](CO)N1C[C@H](C)[C@@H](CN(C)Cc2ccc(C(F)(F)F)cc2)Oc2c(NC(=O)c3nc4ccccc4s3)cccc2C1=O`, which cytotoxicity call is on record?
The cytotoxicity call was “inactive”.

Which cytotoxicity call does the source give for `C[C@@H]1CN([C@@H](C)CO)C(=O)c2cccc(NC(=O)Nc3cccc4ccccc34)c2O[C@H]1CN(C)C(=O)NC1CCCCC1` here?
Its cytotoxicity call is “inactive”.

With `CN1CCN(C(=O)C[C@H]2CC[C@H](NC(=O)c3ccc4c(c3)OCO4)[C@H](CO)O2)CC1` as the compound, how does the cytotoxicity call read?
Its cytotoxicity call is “inactive”.

For `Nc1nc(F)nc2c1ncn2[C@@H]1O[C@H](CO)[C@@H](O)[C@H]1O`, which cytotoxicity call is on record?
The cytotoxicity call was “active”.

`N[C@@H]1CONC1=O` was tested. Which cytotoxicity call did it give?
The cytotoxicity call was “inactive”.

How did the cytotoxicity call turn out when `C[C@H](CO)N1C[C@H](C)[C@@H](CN(C)C(=O)Cc2ccccc2)OCCCC[C@H](C)Oc2ccc(NC(=O)Nc3ccc(C(F)(F)F)cc3)cc2C1=O` was run?
Its cytotoxicity call is “inactive”.

How did the cytotoxicity call turn out when `C[C@@H]1CN([C@H](C)CO)C(=O)Cc2cc(NC(=O)Nc3ccc(C(F)(F)F)cc3)ccc2O[C@@H]1CN(C)S(=O)(=O)c1ccc(Cl)cc1` was run?
The cytotoxicity call was “active”.

For `COc1ccc(CN(C)C[C@@H]2Oc3c(NC(=O)c4cnccn4)cccc3C(=O)N([C@H](C)CO)C[C@H]2C)cc1`, which cytotoxicity call is on record?
The cytotoxicity call was “inactive”.
